# Values joined by “and” are separate entries in the source; they are usually repeats but may differ in a detail not shown here. Identical values can stand only once. Inconclusive results are not listed. Where a call stands in place of a potency, no number is given. A number with no mark means an inactive call. Active and inactive are the calls of the source. Calls follow the shape of the dose curve; as a rule, active = well fitted curve in the direction sought with a large enough effect; inconclusive = small, poorly fitted or top-dose-only effect, or another doubt; inactive = no such curve, though single readings can be large; an effect the other way counts as inactive or inconclusive. Where a SMILES comes first, the peptide text is derived from it. [ ]: non-standard residue; d: D form. Hyp = O=C(O)[CH]1C[CH](O)CN1; Phe(ol) = N[CH](CO)Cc1ccccc1; Iva = CC[C](C)(N)C(=O)O; Aib = CC(C)(N)C(=O)O
# Assays:
# [1] = molecular target: Calcium and integrin-binding protein 1 (Homo sapiens) (UniProt Q99828); experiment: Primary qHTS for Identification of Calcium Integrin Binding Protein 1 (CIB1) Competitor (AID 1508620);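 also: GST tagged CIB1 binding a fluorescein labelled alphaIIb integrin peptide tracer; top concentration of the series differs between compounds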
# Calcium and integrin-binding protein 1 (Homo sapiens), sequence (Q99828 whole entry, looked up): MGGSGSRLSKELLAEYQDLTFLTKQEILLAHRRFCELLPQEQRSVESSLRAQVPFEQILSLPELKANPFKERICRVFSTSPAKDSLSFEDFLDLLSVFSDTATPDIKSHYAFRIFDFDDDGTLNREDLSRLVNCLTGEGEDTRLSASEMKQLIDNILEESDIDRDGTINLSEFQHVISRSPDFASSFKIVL
# In short: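 Fluorescence polarization competition: GST-tagged CIB1 (1 uM final) preincubated with compound 15 min at room temperature, then FITC-labelled alphaIIb peptide (100 nM final) added. After 15 min at room temperature, polarization read at Ex 480/Em 540.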
# [2] = Primary qHTS for inhibitors of nuclear receptor binding SET domain protein 2 (NSD2) in an isogenic RCH-ACV NSD2 p.E1099K mutant (9B) (AID 1645876); also: nearly all actives have a fitted effect of over 70% in size; also: potency is read from the fitted curve at half-maximal effect
# [3] = Primary qHTS for inhibitors of nuclear receptor binding SET domain protein 2 (NSD2) in an RCH-ACV wild type WT cells (2C) (AID 1645877); also: nearly all actives have a fitted effect of over 70% in size; also: potency is read from the fitted curve at half-maximal effect
compound,measurement,setting,value
C=C(C)C1=C[C@@]2(C)C(=CC1=O)CC[C@@H](O)[C@@H]2C,Potency,[1],inactive
same,Potency,[2],inactive
CC(C)n1cnc2c(-c3cnc(N)nc3)nc(N3CCOCC3)nc21,Potency,[1],inactive
same,Potency,[2],0.159 µM (active)
same,Potency,[3],0.224 µM (active)
C=C(C)C1CCC2(C(=O)O)CCC3(C)C(CCC4C5(C)C(C=O)C(O)C(C)(C)C5CCC43C)C12 (stereo not given),Potency,[1],inactive
same,Potency,[2],inactive
C/C=C/C=C/C(=O)O[C@@H]1C=C2COC(=O)[C@]2(O)[C@@]2(C)CCCC(C)(C)[C@H]12,Potency,[1],inactive
same,Potency,[2],inactive
CN1c2c(nc(N)[nH]c2=O)NC[C@@H]1CNc1ccc(C(=O)N[C@@H](CCC(=O)O)C(=O)O)cc1,Potency,[1],inactive
same,Potency,[2],inactive
CCOC(=O)c1csc(Nc2ccc(Cl)cc2)n1,Potency,[1],inactive
same,Potency,[2],18.3 µM (active)
C=C1C(=O)O[C@@H]2/C=C(\CO)CC/C=C(/C=O)C[C@H](O)[C@@H]12,Potency,[1],inactive
same,Potency,[2],7.28 µM (active)
CC1CC(=O)C2=C(C1)C1OC1C1(O)C2C(=O)c2cccc(O)c2C1O (stereo not given),Potency,[1],inactive
same,Potency,[2],inactive
same,Potency,[3],inactive
CC(C)n1c(=O)c(C(=O)NC2CC3CCC(C2)N3C[C@@H](O)CN(C)S(C)(=O)=O)cc2ccccc21 (stereo not given in full),Potency,[1],inactive
same,Potency,[2],inactive
CC(C)(Cc1ccccc1)NCC(O)c1ccc(O)c(NS(C)(=O)=O)c1 (stereo not given),Potency,[1],inactive
same,Potency,[2],inactive
CC(C)(C)C1CCN(C(=O)n2ncc(C(O)(c3ccccc3)c3ccccc3)n2)CC1,Potency,[1],inactive
same,Potency,[2],20.5 µM (active)
CC(=O)OC[C@]12[C@H](OC(C)=O)[C@H](OC(=O)c3ccccc3)[C@@H]3[C@@H](OC(C)=O)[C@]1(OC3(C)C)[C@H](C)C[C@H](OC(C)=O)[C@@H]2OC(=O)c1ccccc1,Potency,[1],inactive
same,Potency,[2],inactive
CC1(C)CC[C@]23CO[C@@]4(CCC5[C@@]6(C)CC[C@H](O[C@@H]7OC[C@H](O[C@@H]8O[C@H](CO)[C@@H](O)[C@H](O)[C@H]8O[C@@H]8OC[C@@H](O)[C@H](O)[C@H]8O)[C@H](O)[C@H]7O[C@@H]7O[C@H](CO)[C@@H](O)[C@H](O)[C@H]7O)[C@@](C)(CO)C6CC[C@@]5(C)[C@]4(C)C[C@H]2O)[C@@H]3C1 (stereo not given in full),Potency,[1],inactive
same,Potency,[2],1.54 µM (active)
same,Potency,[3],2.75 µM (active)
C=C(C)[C@@H]1CC[C@]2(C(=O)O)CC[C@]3(C(=O)O)[C@H](CCC4[C@@]5(C)CCC(=O)C(C)(C)C5CC[C@]43C)C12 (stereo not given in full),Potency,[1],inactive
same,Potency,[2],11.2 µM (active)
C/C=C(\C)C(=O)O[C@H]1C[C@](C)(O)[C@H]2CC=C(C)[C@H]2[C@@H]2OC(=O)[C@H](C)[C@H]21,Potency,[1],inactive
same,Potency,[2],inactive
C=C(C)C(=O)O[C@H]1[C@H]2C(=C)C(=O)O[C@@H]2C[C@@H](C)[C@@H]2O[C@@H]2C(=O)[C@](C)(O)[C@@H]1OC(=O)C(=C)C,Potency,[1],inactive
same,Potency,[2],1.78 µM (active)
Cc1cc(-c2nc3cc(F)ccc3s2)ccc1NC(=O)[C@@H](N)CCCCN,Potency,[1],inactive
same,Potency,[2],5.25 µM (active)
same,Potency,[3],4.17 µM (active)
CC(=O)OC1C(O)CC2(C)C(CCC3(C)C2CC=C2C4C5(CCC(CO[C@@H]6O[C@H](CO)[C@@H](O)[C@H](O)[C@H]6O)(OC5=O)C4(C)O)C(O)CC23C)C1(C)C (stereo not given in full),Potency,[1],inactive
same,Potency,[2],inactive
same,Potency,[3],inactive
CCC(C(C)O)n1ncn(-c2ccc(N3CCN(c4ccc(OCC5COC(Cn6cncn6)(c6ccc(F)cc6F)C5)cc4)CC3)cc2)c1=O (stereo not given),Potency,[1],inactive
same,Potency,[2],2.05 µM (active)
O=c1[nH]cnc2c([C@@H]3N[C@H](CO)[C@@H](O)[C@H]3O)c[nH]c12,Potency,[1],inactive
same,Potency,[2],inactive
same,Potency,[3],inactive
O=C(O)C1=CO[C@@H](O[C@@H]2O[C@H](CO)[C@@H](O)[C@H](O)[C@H]2O)[C@@H]2C(CO)=CC[C@H]12,Potency,[1],inactive
same,Potency,[2],inactive
same,Potency,[3],inactive
CN1CCc2cc3c(cc2C(=O)Cc2cc4c(cc2C1)OCO4)OCO3,Potency,[1],inactive
same,Potency,[2],inactive
same,Potency,[3],inactive
COc1c(CCC(=O)O)cccc1O[C@@H]1O[C@H](CO)[C@@H](O)[C@H](O)[C@H]1O,Potency,[1],inactive
same,Potency,[2],inactive
same,Potency,[3],inactive
C[C@H](CN(C)C)Oc1nc(Nc2cc3cccc(Cl)c3cn2)cnc1C#N,Potency,[1],inactive
same,Potency,[2],459 nM (active) and 934 nM (active)
same,Potency,[3],409 nM (active) and 934 nM (active)
CC(=O)O[C@H]1CC(C)(C)CC2[C@]13CO[C@@]21CCC2[C@@]4(C)CC[C@H](O[C@@H]5OC[C@H](O[C@@H]6O[C@H](CO)[C@@H](O)[C@H](O)[C@H]6O[C@@H]6OC[C@@H](O[C@@H]7O[C@H](CO)[C@@H](O)[C@H](O)[C@H]7O)[C@H](O)[C@H]6O)[C@H](O)[C@H]5O[C@@H]5O[C@H](CO)[C@@H](O)[C@H](O)[C@H]5O)[C@@](C)(CO)C4CC[C@@]2(C)[C@]1(C)C[C@H]3O (stereo not given in full),"activity change, negative = inhibition",[1],3.35% [at 12.4 µM]
same,Potency,[2],1.09 µM (active)
same,Potency,[3],2.18 µM (active)
CCC(C)(NC(=O)C(CCC(N)=O)NC(=O)C1CC(O)CN1C(=O)C(C)(C)NC(=O)C(C)(C)NC(=O)C(CC(C)C)NC(=O)CNC(=O)C(NC(=O)C(C)(C)NC(=O)C(C)(C)NC(=O)C(C)(C)NC(=O)C(Cc1ccccc1)NC(C)=O)C(C)C)C(=O)N1CC(O)CC1C(=O)NC(C)(C)C(=O)NC(CO)Cc1ccccc1 (stereo not given) (Ac-F[Aib][Aib][Aib]VGL[Aib][Aib][Hyp]Q[Iva][Hyp][Aib][Phe(ol)]; configuration not given here),"activity change, negative = inhibition",[1],1.74% [at 12.4 µM]
same,"activity change, negative = viability loss",[2],-11.4% [at 9.23 µM]
same,"activity change, negative = cell killing",[3],-29.8% [at 9.23 µM]
C=C1CC2OC(=O)C(COC)C2C(OC(=O)/C(C)=C\C)CC2(C)OC1=CC2=O (stereo not given),Potency,[1],inactive
same,Potency,[2],3.58 µM (active)
same,Potency,[3],2.26 µM (active)
CC(O)(C(=O)O)C1CCC2(C)C1CCC1(C)C2CCC2C3(C)CCC(O)C(C)(COC4OC(CO)C(O)C(O)C4O)C3CCC21C (stereo not given),Potency,[1],inactive
same,Potency,[2],inactive
same,Potency,[3],inactive
COc1ccc(CCc2nc3c(C)c(-c4c(C)noc4C)c(C)cc3n2CCN2CCOCC2)cc1,Potency,[1],inactive
same,Potency,[2],18.3 µM (active)
same,Potency,[3],18.3 µM (active)
Cc1nc(NC(=O)N2CCCC2C(N)=O)sc1-c1ccnc(C(C)(C)C(F)(F)F)c1 (stereo not given),Potency,[1],inactive
same,Potency,[2],2.35 µM (active)
same,Potency,[3],2.63 µM (active)
C=C1C(=O)OC2CC(C)=C(C(C)CCCOC(C)=O)C(OC(=O)CC(C)CC)C12 (stereo not given),Potency,[1],inactive
same,Potency,[2],7.09 µM (active)
same,Potency,[3],7.09 µM (active)
C1=Cc2ccccc2C(=C2CCN(CCCCc3nn[nH]n3)CC2)c2ccccc21,Potency,[1],inactive
same,Potency,[2],inactive
same,Potency,[3],inactive
CC1(C)CCCC2(C)C1C(OC(=O)/C=C/C=C/C=O)C=C1COC(=O)C12O (stereo not given),Potency,[1],inactive
same,Potency,[2],7.09 µM (active)
same,Potency,[3],3.55 µM (active)
CC(=O)OC[C@]12[C@H](OC(C)=O)C(=O)[C@@H]3[C@@H](O)[C@@]14O[C@@]3(C)COC(=O)c1cccnc1[C@@H](C)[C@H](C)C(=O)O[C@@H]([C@H](O)[C@@H]2OC(C)=O)[C@]4(C)O,Potency,[1],inactive
same,Potency,[2],5.41 µM (active)
same,Potency,[3],5.41 µM (active)
C[C@H]1CC[C@@]2(OC1)O[C@H]1CC3C4CC[C@H]5C[C@@H](O)CC[C@]5(C)C4=CC(=O)[C@]3(C)[C@H]1[C@@H]2C (stereo not given in full),Potency,[1],inactive
same,Potency,[2],inactive
same,Potency,[3],inactive
COc1cc(O)cc(OC2OC(CO)C(O)C(O)C2O)c1 (stereo not given),Potency,[1],inactive
same,Potency,[2],inactive
same,Potency,[3],inactive
Cc1cc2c(cc1N1C(=O)c3cccc4c(CCCO)ccc(c34)C1=O)n(C)c(=O)n2C,Potency,[1],inactive
same,Potency,[2],0.858 µM (active)
same,Potency,[3],0.608 µM (active)
C[C@@H]1O[C@@H](O[C@H]2[C@H](OC(=O)[C@]34CCC(C)(C)C[C@H]3C3=CCC5[C@@]6(C)C[C@H](O)[C@H](O[C@@H]7O[C@H](CO)[C@@H](O)[C@H](O)[C@H]7O)[C@](CO)(C(=O)O)C6CC[C@@]5(C)[C@]3(C)C[C@H]4O)OC[C@H](O)[C@@H]2O)[C@H](O)[C@H](O)[C@H]1O[C@@H]1OC[C@@H](O)[C@H](O[C@@H]2OC[C@](O)(CO)[C@H]2O)[C@H]1O (stereo not given in full),"activity change, negative = inhibition",[1],3.47% [at 12.4 µM]
same,Potency,[2],0.772 µM (active)
same,Potency,[3],0.547 µM (active)
CCC(C)C(=O)O[C@H]1[C@@H](OC(=O)c2ccoc2)C[C@](C)(O)[C@]23OC(C)(C)[C@H](C[C@H](OC(=O)c4ccoc4)[C@]12COC(C)=O)[C@H]3OC(C)=O (stereo not given in full),Potency,[1],inactive
same,Potency,[2],inactive
same,Potency,[3],inactive
Cc1[nH]c2ccc(F)cc2c1-c1nc2c3cccnc3c3ncccc3c2[nH]1,Potency,[1],inactive
same,Potency,[2],1.21 µM (active)
same,Potency,[3],1.08 µM (active)
Cc1cc2ncc(C(=O)NCC(C)(C)NCC(=O)N3CCC[C@H]3C#N)cn2n1,Potency,[1],inactive
same,Potency,[2],inactive
same,Potency,[3],inactive
CC1OC(=O)C[C@@H]2C(C(=O)O)=CO[C@@H](O[C@H]3O[C@H](CO)[C@@H](O)[C@H](O)[C@H]3O)[C@H]12 (stereo not given in full),Potency,[1],inactive
same,Potency,[2],inactive
same,Potency,[3],inactive
Cn1ncc(Cl)c1-c1cc(C(=O)N[C@H](CN)Cc2ccc(F)c(F)c2)oc1Cl,Potency,[1],inactive
same,Potency,[2],0.649 µM (active)
same,Potency,[3],0.515 µM (active)
CC(=O)O[C@H]1CC2C(COC(=O)CC(C)C)=CO[C@@H](OC(=O)CC(C)C)C2[C@]12CO2 (stereo not given in full),Potency,[1],inactive
same,Potency,[2],7.96 µM (active)
same,Potency,[3],3.55 µM (active)
COCC(c1ccc(C(F)(F)F)cc1)N1CCN(C2(C)CCN(C(=O)c3c(C)ncnc3C)CC2)CC1C (stereo not given),Potency,[1],inactive
same,Potency,[2],inactive
same,Potency,[3],inactive
COc1ccc(-n2c(SCCCN3C(=O)c4cccc5cccc(c45)C3=O)nnc2-c2ccncc2)cc1,Potency,[1],inactive
same,Potency,[2],inactive
same,Potency,[3],inactive
CCCCOC(=O)NS(=O)(=O)c1sc(CC(C)C)cc1-c1ccc(Cn2ccnc2)cc1,Potency,[1],inactive
same,Potency,[2],23.5 µM (active)
same,Potency,[3],20.9 µM (active)
CC(=O)O[C@@H]1C[C@@]23C[C@@]24CC[C@H](O[C@@H]2OC[C@H](O)[C@H](O)[C@H]2O)C(C)(C)[C@@H]4CC[C@H]3[C@]2(C)[C@@H](O)C34O[C@H](C[C@@H](C)[C@@H]3[C@@]12C)[C@@H](C(C)(C)O)O4,Potency,[1],inactive
same,Potency,[2],inactive
same,Potency,[3],inactive

# Reference: PubChem BioAssay (NCATS)
